Assay [1] is described as follows: optical density shifts of acrAB sulA E. coli – strain DRC41, OD650, 48 h, E. coli filamentation inducer project, primary screen (AID 1152).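 Also: E. coli MC1000 strain DRC41 lacking acrAB efflux pump and sulA.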 The following applies: higher = more signal, called active from +8 up or from −8 down.
A short description of assay [2]: probe aLefty1 binding on compound microarray – biochemical, small-molecule microarray, 635/667 nm fluorescence, primary screen (AID 1153).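 Also: score merges spot fluorescence with signal-to-noise ratio from the scanned slide images.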 The following applies: higher = more signal.
The nature of assay [3]: plasmodial surface anion channel blockers, osmotic lysis – cell-based, P. falciparum Indochina, OD700, 1 h, primary screen (AID 1154). The following applies: P. falciparum Indochina infected RBC osmotic lysis, higher = more signal, called active from +8 up or from −8 down.
A short description of assay [4]: plasmodial surface anion channel blockers, osmotic lysis – cell-based, P. falciparum Indochina, OD700, 2 h, primary screen (AID 1155).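 Also: lysis reports solute entry through the parasite surface anion channel PSAC.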 The note with it: P. falciparum Indochina infected erythrocytes, higher = more signal, called active from +8 up or from −8 down.
Assay [5] can be described thus: changes in parasitized red cell lysis, either direction – P. falciparum Indochina, OD700, 3 h, PSAC antagonist project, primary screen (AID 1156). The note with it: P. falciparum-infected erythrocytes, osmotic lysis, higher = more signal, called active from +8 up or from −8 down.
Assay [6] in a line: plasmodial surface anion channel blockers, osmotic lysis – cell-based, P. falciparum Indochina, OD700, 18 h, primary screen (AID 1157). The following applies: P. falciparum Indochina infected erythrocytes, osmotic lysis OD700, 18 h; higher = more signal, called active from +8 up or from −8 down.
Assay [7] in a line: S6 kinase pathway phospho-S6 level changes – cell-based, A549, cytoblot, luminescence, serum-stimulated, primary screen (AID 1158).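 Also: serum-stimulated A549 lung adenocarcinoma cells; signal is phosphorylated S6 detected by cytoblot immunostaining with HRP secondary.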 The following applies: 5 h, higher = more signal.
The target of assay [8] is NADPH oxidase 2 (Homo sapiens) (UniProt P04839). As to the kind of experiment: compounds shifting NOX2 Amplex Red fluorescence – cell-based, HEK293-NOX2, PMA-stimulated, NOX inhibitor project, primary screen (AID 1159). Also: test concentration not given here. The note with it: 45 min, higher = more signal, called active from +8 up or from −8 down.
NADPH oxidase 2 (Homo sapiens), sequence (P04839 whole entry, looked up): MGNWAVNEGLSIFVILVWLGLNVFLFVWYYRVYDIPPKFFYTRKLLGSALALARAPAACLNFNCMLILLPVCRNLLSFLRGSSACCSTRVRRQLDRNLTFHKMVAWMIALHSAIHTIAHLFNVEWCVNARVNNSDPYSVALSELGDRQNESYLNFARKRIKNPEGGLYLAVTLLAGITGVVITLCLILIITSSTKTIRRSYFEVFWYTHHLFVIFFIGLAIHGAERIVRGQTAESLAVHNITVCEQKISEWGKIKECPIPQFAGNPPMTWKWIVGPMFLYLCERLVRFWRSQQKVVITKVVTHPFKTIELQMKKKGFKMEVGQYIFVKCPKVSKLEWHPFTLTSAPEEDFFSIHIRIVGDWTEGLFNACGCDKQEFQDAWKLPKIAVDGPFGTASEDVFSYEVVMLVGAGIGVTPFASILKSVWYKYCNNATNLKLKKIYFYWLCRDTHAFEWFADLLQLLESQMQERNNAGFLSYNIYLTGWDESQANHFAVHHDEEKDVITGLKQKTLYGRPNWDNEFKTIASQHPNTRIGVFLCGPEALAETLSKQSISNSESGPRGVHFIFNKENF
Assay [9] concerns the target NADPH oxidase 4 (Homo sapiens) (UniProt Q9NPH5). As to the kind of experiment: compounds shifting NOX4 Amplex Red fluorescence – cell-based, HEK293-NOX4, tetracycline-induced, NOX inhibitor project, primary screen (AID 1160). The following applies: HEK293-NOX4, Amplex Red H2O2 fluorescence, 45 min; higher = more signal, called active from +8 up or from −8 down.
Assay [10] addresses NADPH oxidase 5 (Homo sapiens) (UniProt Q96PH1). As to the kind of experiment: compounds shifting NOX5 Amplex Red fluorescence – cell-based, HEK293-NOX5, NOX inhibitor project, primary screen (AID 1161). The note with it: HEK293-NOX5, ionomycin, 45 min, higher = more signal.
Assay [11] is described as follows: compound effects on lung adenocarcinoma cell viability – A549, calcein-AM fluorescence, 48 h, basal, profiling panel (AID 1162). Also: test concentration not given here. The note with it: higher = more signal.
Assay [12] in a line: compound effects on differentiated 3T3-L1 adipocyte viability – cell-based, 3T3-L1 adipocytes, calcein-AM fluorescence, 48 h, basal, profiling panel (AID 1163). Also: test concentration not given here. The following applies: 3T3-L1 adipocytes viability, higher = more signal.
A short description of assay [13]: compound effects on hepatocellular carcinoma cell viability – HepG2, calcein-AM fluorescence, 48 h, basal, profiling panel (AID 1164). Also: test concentration not given here. The note with it: higher = more signal.
Assay [14] in a line: compound effects on multiple myeloma cell viability – MM1S, calcein-AM fluorescence, 48 h, basal, profiling panel (AID 1165).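 Also: viability of MM1S multiple myeloma cells under basal unstimulated conditions; test concentration not given here.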 The following applies: higher = more signal.
The nature of assay [15]: calcein-AM signal in unstimulated myeloma cells – cell-based, calcein-AM fluorescence, 48 h, PK04 Diversity Set, profiling panel (AID 1166).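 Also: cells grown under basal conditions without added stimulus; test concentration not given here.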 The note with it: RPMI8226 myeloma viability, higher = more signal.
Assay [16] can be described thus: JC-1 mitochondrial signal, unstimulated HepG2 cells – cell-based, JC-1 fluorescence, 24 h, 100 nL compound, profiling panel (AID 1167). Also: test concentration not given here. The note with it: HepG2 mitochondrial potential, higher = more signal.
A short description of assay [17]: JC-1 mitochondrial signal, unstimulated adipocytes – cell-based, JC-1 fluorescence, 3T3-L1 adipocytes, 24 h, 100 nL compound, profiling panel (AID 1168). Also: test concentration not given here. The note with it: JC-1 mitochondrial fluorescence, higher = more signal, called active from +8 up or from −8 down.
The nature of assay [18]: JC-1 mitochondrial signal, unstimulated myeloma cells – cell-based, JC-1 fluorescence, RPMI8226, 24 h, 100 nL compound, profiling panel (AID 1169). Also: test concentration not given here. The following applies: JC-1 mitochondrial potential fluorescence, higher = more signal.
The nature of assay [19]: JC-1 mitochondrial signal, unstimulated MM1S myeloma – cell-based, JC-1 fluorescence, 24 h, 100 nL compound, profiling panel (AID 1170). Also: test concentration not given here. The following applies: MM1S mitochondrial potential, higher = more signal.
Assay [20] in a line: resazurin metabolic signal in A549 cells – cell-based, resazurin fluorescence, 24 h, PK04 Diversity Set, profiling panel (AID 1171). Also: test concentration not given here. The following applies: A549 viability, higher = more signal, called active from +8 up or from −8 down. (In general: The colour change of resazurin is a common sign of viable cells or microbes.)

The source made the active and inactive calls.

This passage reports z-score and composite z-score results from PubChem BioAssay.

NADPH oxidase 4 (Homo sapiens), sequence (Q9NPH5 whole entry, looked up): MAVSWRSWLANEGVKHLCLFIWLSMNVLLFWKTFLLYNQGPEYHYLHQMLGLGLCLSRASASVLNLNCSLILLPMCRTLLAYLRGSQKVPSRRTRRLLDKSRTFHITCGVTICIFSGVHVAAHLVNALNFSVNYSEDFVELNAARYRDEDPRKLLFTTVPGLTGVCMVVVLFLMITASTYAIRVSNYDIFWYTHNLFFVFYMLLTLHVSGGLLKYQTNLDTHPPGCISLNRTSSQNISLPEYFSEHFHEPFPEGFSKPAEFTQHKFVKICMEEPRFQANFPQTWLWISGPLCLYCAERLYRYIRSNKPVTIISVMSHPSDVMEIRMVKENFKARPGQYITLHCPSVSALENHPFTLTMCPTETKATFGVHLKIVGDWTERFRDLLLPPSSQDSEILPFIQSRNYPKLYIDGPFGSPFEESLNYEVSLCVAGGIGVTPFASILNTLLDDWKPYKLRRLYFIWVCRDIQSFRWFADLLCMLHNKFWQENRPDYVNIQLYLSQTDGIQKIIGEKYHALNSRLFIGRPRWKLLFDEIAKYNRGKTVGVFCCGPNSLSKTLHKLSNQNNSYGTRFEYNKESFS
NADPH oxidase 5 (Homo sapiens), sequence (Q96PH1 whole entry, looked up): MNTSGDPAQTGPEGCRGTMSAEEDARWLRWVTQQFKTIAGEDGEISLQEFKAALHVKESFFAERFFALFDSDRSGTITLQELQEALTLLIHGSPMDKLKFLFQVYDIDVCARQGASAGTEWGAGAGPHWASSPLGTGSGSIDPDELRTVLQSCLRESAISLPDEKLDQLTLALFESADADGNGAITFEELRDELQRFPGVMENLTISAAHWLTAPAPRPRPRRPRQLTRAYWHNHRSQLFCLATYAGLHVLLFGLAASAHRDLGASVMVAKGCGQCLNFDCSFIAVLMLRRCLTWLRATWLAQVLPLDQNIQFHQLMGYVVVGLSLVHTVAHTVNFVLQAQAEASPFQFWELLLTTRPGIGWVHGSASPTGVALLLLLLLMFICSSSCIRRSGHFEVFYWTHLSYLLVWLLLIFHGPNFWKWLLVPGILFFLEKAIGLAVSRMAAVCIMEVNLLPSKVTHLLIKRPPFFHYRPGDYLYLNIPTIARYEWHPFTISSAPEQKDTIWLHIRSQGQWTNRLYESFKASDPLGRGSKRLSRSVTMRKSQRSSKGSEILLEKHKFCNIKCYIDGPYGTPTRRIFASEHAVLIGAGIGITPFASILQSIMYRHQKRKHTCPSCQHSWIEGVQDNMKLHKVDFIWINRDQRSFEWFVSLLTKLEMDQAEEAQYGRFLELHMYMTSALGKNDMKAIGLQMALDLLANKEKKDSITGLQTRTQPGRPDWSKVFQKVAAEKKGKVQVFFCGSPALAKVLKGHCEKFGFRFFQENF

Turning to `[N-]=[N+]=Nc1ccccc1C[C@@]1(C(=O)O)N=C(c2ccc(OCCCO)cc2)O[C@@H]1c1ccccc1N=[N+]=[N-]`, the z-score is -0.855 (inactive) in assay [1]; 29.2 (active) in assay [3]; 24.7 (active) in assay [4]; 0.648 (inactive) in assay [5]; 4.53 (inactive) in assay [6]; 0.664 in assay [7]. Besides, the z-score was -0.041 (inactive) in assay [8]; 1.17 (inactive) in [9]; 1.57 in [10]; -0.404 in [11]; -0.115 in assay [12]; -0.36 in [13]. Besides, the z-score in assay [14] was -2.44; in assay [15], -2.44; in [16] it was -2.37; in [17], -0.74 (inactive); in [18], -0.56; in [19], -0.739. In assay [20], the z-score is 0.13 (inactive). In assay [2], this molecule displayed a composite z-score of 0.384.
As to `CCCCNC(=O)c1ccc(C#C[Si](C(C)C)(C(C)C)C(C)C)c(OC(C)=O)c1`, the z-score was -0.52 (inactive) in [1]; 0.964 (inactive) in assay [3]; 0.272 (inactive) in [4]; 0.551 (inactive) in [5]; 0.158 (inactive) in assay [6]; 0.152 in [7]. Besides, the z-score is 1.26 (inactive) in assay [8]; 0.355 (inactive) in [9]; 0.458 in [10]; -0.487 in assay [11]; 0.95 in assay [12]; -2.45 in assay [13]. The z-score in [14] was -2.22; in [15], -4.09; in assay [16] it was -2.34; in assay [17], -0.281 (inactive); in assay [18], -1.1; in assay [19] it was -1.04. The z-score in assay [20] was -0.363 (inactive). This molecule registered a composite z-score in assay [2] of -0.0518.
Consider `CC(C)CNC(=O)[C@@H]1c2ccccc2C(=O)N(C2CCCCC2)[C@H]1c1ccc(CO)cc1`, for which the z-score in assay [1] was 3.5 (inactive); in [3], 1.36 (inactive); in [4] it was 0.387 (inactive); in [5] it was 0.472 (inactive); in assay [6] it was -0.288 (inactive); in [7], 1.24. Further, the z-score in assay [8] is -0.318 (inactive); in [9], 1.42 (inactive); in assay [10], 0.297; in assay [11], 2.93; in assay [12], 0.258; in assay [13] it was 1.41. For the same molecule, the z-score in [14] was 0.0402; in [15], 0.424; in [16] it was 4.35; in [17] it was 1.16 (inactive); in assay [18], 0.301; in [19] it was -0.605. In assay [20], the z-score was 2.26 (inactive). In assay [2], the composite z-score is 0.259.
As to `CCOC(=O)C[C@H]1[C@H](OC(=O)c2ccccc2-c2ccccc2)[C@@H](NC(=O)c2ccc3ccccc3n2)c2cc(OCCCO)ccc2N1C(=O)c1ccccc1`, the z-score in assay [1] is -1.04 (inactive); in assay [3], 1.35 (inactive); in assay [4], 0.496 (inactive); in [5], 0.667 (inactive); in [6], 0.305 (inactive); in assay [7], -0.35. Besides, the z-score is 0.838 (inactive) in [8]; 1.23 (inactive) in assay [9]; 2.31 in [10]; 0.198 in assay [11]; 0.197 in [12]; 0.305 in assay [13]. The z-score in [14] is -0.295; in assay [15], -0.0468; in assay [16], 0.549; in assay [17], -0.178 (inactive); in [18] it was -0.707; in [19] it was 0.625. The z-score in assay [20] is 0.143 (inactive). The composite z-score in assay [2] came to 0.0355.
